Experimental findings from PMC4336329 (PLoS ONE, 2015) are described below.

Screen size: about 310,000 compounds; about 2,200 (0.71%) showed an effect of 50% or more. Effects have a minus sign here. The sample holds strong results, similar compounds and a random draw of the others, so the mix is not that of the screen.

Chain of human ether-à-go-go-related gene (hERG) potassium channel (Q12809 whole entry, looked up): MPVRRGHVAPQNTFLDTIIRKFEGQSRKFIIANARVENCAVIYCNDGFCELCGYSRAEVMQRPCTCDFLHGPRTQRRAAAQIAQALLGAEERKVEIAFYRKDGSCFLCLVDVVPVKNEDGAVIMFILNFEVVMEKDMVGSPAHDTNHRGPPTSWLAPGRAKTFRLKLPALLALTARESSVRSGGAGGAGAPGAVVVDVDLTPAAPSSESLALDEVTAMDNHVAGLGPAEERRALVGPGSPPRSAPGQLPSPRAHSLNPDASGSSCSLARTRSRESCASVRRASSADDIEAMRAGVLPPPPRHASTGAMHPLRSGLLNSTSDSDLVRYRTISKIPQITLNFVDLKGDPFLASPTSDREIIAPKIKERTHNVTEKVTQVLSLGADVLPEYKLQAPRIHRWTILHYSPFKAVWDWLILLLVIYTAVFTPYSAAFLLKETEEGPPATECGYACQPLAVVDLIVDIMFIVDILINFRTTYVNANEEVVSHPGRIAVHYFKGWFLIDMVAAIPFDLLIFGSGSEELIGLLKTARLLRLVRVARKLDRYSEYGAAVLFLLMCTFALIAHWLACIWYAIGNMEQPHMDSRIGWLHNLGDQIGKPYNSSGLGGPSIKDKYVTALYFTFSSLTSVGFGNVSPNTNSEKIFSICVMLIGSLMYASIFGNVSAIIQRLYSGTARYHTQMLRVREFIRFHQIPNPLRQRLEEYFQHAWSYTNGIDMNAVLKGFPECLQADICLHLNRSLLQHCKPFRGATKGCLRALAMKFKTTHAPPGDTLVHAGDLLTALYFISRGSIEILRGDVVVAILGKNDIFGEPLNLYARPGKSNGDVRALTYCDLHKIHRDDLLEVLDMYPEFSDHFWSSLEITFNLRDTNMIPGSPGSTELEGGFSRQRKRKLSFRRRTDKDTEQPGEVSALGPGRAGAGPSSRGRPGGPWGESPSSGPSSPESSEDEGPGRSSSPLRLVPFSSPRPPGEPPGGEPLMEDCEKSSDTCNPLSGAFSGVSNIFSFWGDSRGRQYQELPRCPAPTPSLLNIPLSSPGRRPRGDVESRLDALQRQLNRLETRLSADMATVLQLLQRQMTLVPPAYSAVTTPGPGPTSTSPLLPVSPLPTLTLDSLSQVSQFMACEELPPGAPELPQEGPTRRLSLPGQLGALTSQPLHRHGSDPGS

The test addresses human ether-à-go-go-related gene (hERG) potassium channel (human, UniProt Q12809). Briefly: primary screen, population patch clamp on CHO cells stably expressing hERG; higher = less effect of the substance.
On to `CCCCNC(=O)COC(=O)c1cc(C)oc1C`, for which the “hERG current change (%, negative = inhibition) at 1uM” value turned out to be 8.11%.
The result for `CCC(=O)Nc1ccc(C(=O)n2nc(C)cc2C)cc1` reads 1.88%.
To `OC(COc1ccc(OCC(O)CN2CCN(Cc3ccccc3)CC2)cc1)CN1CCN(Cc2ccccc2)CC1` (centres unmarked) belongs 6.14%.
For `CCOc1ccc(CN2CCN(Cc3cccn3-c3ncccn3)CC2CCO)cc1` (centres unmarked), the “hERG current change (%, negative = inhibition) at 1uM” value was -84%.
In the case of `COc1ccc(C(=O)Oc2cc(C)c(CN3CCOCC3)cc2C)cc1OC`, the “hERG current change (%, negative = inhibition) at 1uM” value is listed as -1.52%.
For the compound `C=CCn1c(SCC(=O)NC2CCCC2)nc2c([nH]c3ccccc32)c1=O`, the “hERG current change (%, negative = inhibition) at 1uM” value is reported as -16.9%.
In the case of `CCCCN(CCCC)CC(O)COc1ccc(Br)cc1` (centres unmarked), the “hERG current change (%, negative = inhibition) at 1uM” value turned out to be -43.6%.
As for `CCN1CCCC1CNC(=O)c1cc2cc(F)ccc2[nH]1` (centres unmarked), the “hERG current change (%, negative = inhibition) at 1uM” value is -53.8%.
With `O=C(CSc1nc(C(F)(F)F)cc(=O)[nH]1)N1CCCCCC1`, the “hERG current change (%, negative = inhibition) at 1uM” value came to 5.27%.
In the case of `CCC(=O)N1CCc2cc(S(=O)(=O)NC(C(=O)NCc3ccc(C)cc3)C(C)C)ccc21` (centres unmarked), the “hERG current change (%, negative = inhibition) at 1uM” value is given as 1.57%.
`Cc1cccc(C(=O)NCC(=O)NC2CCC(C)CC2)c1` (centres unmarked): the “hERG current change (%, negative = inhibition) at 1uM” value turned out to be 1.64%.
`CC(=O)N(c1ccccc1C)S(=O)(=O)c1ccc(Cl)cc1`: the “hERG current change (%, negative = inhibition) at 1uM” value is listed as 10%.
To `O=C(NCCN1CCOCC1)/C(=C/c1ccc(F)cc1)NC(=O)c1ccccc1` belongs -58.4%; to `Cc1ccc(S(=O)(=O)c2cc3c(=O)n4ccccc4nc3n(C3CCCCC3)c2=N)cc1`, -0.427%; to `Cc1c(C(=O)N2CCC(N3CCSCC3)CC2)oc2c(F)cccc12`, 2.81%.
`COc1cccc(C(c2sc3nc(C)nn3c2O)N2CCN(c3ccccc3F)CC2)c1` (centres unmarked): the “hERG current change (%, negative = inhibition) at 1uM” value is 10%.
To `CCOc1ccc(C(=O)NC(=S)Nc2ccccc2N2CCCCC2)cc1[N+](=O)[O-]` belongs 8.22%; to `N#Cc1ccc(OCC(=O)N2CCN(S(=O)(=O)c3cccs3)CC2)cc1`, -54.7%; to `O=C(O)C(=O)O.O=C(c1ccccc1)c1ccc(OCCCN2CCCC2)cc1`, -29.9%.
Turning to `O=C(/C=C/c1ccc(S(=O)(=O)NCc2ccco2)cc1)N1CCN(c2ccccc2)CC1`, the “hERG current change (%, negative = inhibition) at 1uM” value is 5.15%.
For `CC1(C)CC(=O)C2=C(C1)NC(=S)C(C#N)C21CCCCC1` (centres unmarked), the “hERG current change (%, negative = inhibition) at 1uM” value was 10.1%.
To `COc1cc(CN2CCC(n3nccc3NC(=O)C3CCOC3)CC2)ccc1F` (centres unmarked) belongs 2.37%; to `COC(=O)C(CC(C)C)NC(=O)c1ccc([N+](=O)[O-])cc1` (centres unmarked), 0.193%.
In the case of `CCCN(CC(=O)Nc1ccccc1C)C(=O)C1CCN(c2ncnc3sc(C)c(C)c23)CC1`, the “hERG current change (%, negative = inhibition) at 1uM” value is reported as -56.5%.
Turning to `Cc1cccn2c(=O)c3cc(C(=O)NC4CCCC4)n(C)c3nc12`, the “hERG current change (%, negative = inhibition) at 1uM” value was 9.12%.
On to `O=C(CN1CCN(S(=O)(=O)N2CCCCCC2)CC1)Nc1ccc(Br)cc1`, for which the “hERG current change (%, negative = inhibition) at 1uM” value is listed as -3.27%.
As for `Nc1nnc(C(F)(F)F)s1`, the “hERG current change (%, negative = inhibition) at 1uM” value is reported as 4.92%.
On to `O=S(=O)(c1ccc(Cl)cc1)N1CCC(O)(CN2CCN(Cc3ccccc3)CC2)CC1`, for which the “hERG current change (%, negative = inhibition) at 1uM” value is -75.6%.
For the compound `CN(C)/C=N/c1ncc(C(=O)c2ccc(Cl)cc2Cl)s1`, the “hERG current change (%, negative = inhibition) at 1uM” value was found to be -4.09%.
Consider `CCOC(=O)C1=C(C)NC(=S)N(C(C)=O)C1c1ccc(Cl)cc1` (centres unmarked), for which the “hERG current change (%, negative = inhibition) at 1uM” value was 9.38%.
For the compound `COc1ccc(OCC(O)CNCCNc2nccc(C(F)(F)F)n2)cc1` (centres unmarked), the “hERG current change (%, negative = inhibition) at 1uM” value is -6.87%.
`CCC1CCCN1Cn1cnc2c([nH]c3ccc(OC)cc32)c1=O` (centres unmarked): the “hERG current change (%, negative = inhibition) at 1uM” value turned out to be -35.8%.
Take `CCO/C=C/C(O)(CNC(=O)COc1ccccc1F)C(F)(F)F` (centres unmarked): the “hERG current change (%, negative = inhibition) at 1uM” value was 19.8%.
Turning to `CCOC(=O)N1CCC(N2CCN(c3cc(C)ccc3C)CC2)CC1`, the “hERG current change (%, negative = inhibition) at 1uM” value came to -32.2%.
In the case of `COc1ccc(CCNC(=O)Cn2c([N+](=O)[O-])cnc2C)cc1OC`, the “hERG current change (%, negative = inhibition) at 1uM” value is 8.24%.
`COc1ccc(CN2CCN(Cc3cccn3-c3ncccn3)CC2CCO)c(C)c1C` (centres unmarked): the “hERG current change (%, negative = inhibition) at 1uM” value was -80.4%.
Turning to `O=[N+]([O-])c1cc([N+](=O)[O-])c(Oc2cc(Cl)cc(Cl)c2)cc1NN1CCCCC1`, the “hERG current change (%, negative = inhibition) at 1uM” value was determined as 11.6%.
Take `Cc1ccc(S(=O)(=O)N2CCC(C(=O)N3CCC3)CC2)cc1`: the “hERG current change (%, negative = inhibition) at 1uM” value is recorded as 11.3%.
For the compound `COc1cccc(CN(C)CC(=O)NCc2ccccc2Cl)c1OC`, the “hERG current change (%, negative = inhibition) at 1uM” value is on record as 10.6%.
To `CCOc1ccc(C(=O)n2cnnc2N)cc1` belongs 16.9%; to `O=C(NCc1ccccc1)/C(=C\c1ccccc1)NC(=O)c1ccco1`, 11.9%; to `O=C(C[n+]1cccc(CNC(=O)c2ccc(OC(F)F)cc2)c1)c1ccccc1.[Cl-]`, 2.3%.
With `Nc1nc(N2CCCCC2)nc(N2CCCCC2)n1`, the “hERG current change (%, negative = inhibition) at 1uM” value is -78.5%.
`CC/C(=N\NC(=O)c1ccc(N2CCCC2=O)cc1)c1ccccc1`: the “hERG current change (%, negative = inhibition) at 1uM” value turned out to be 10.8%.
Consider `O=C(O)CCN(CCC(=O)O)c1nnc(SCc2ccccc2)s1`, for which the “hERG current change (%, negative = inhibition) at 1uM” value came out at 11.7%.
Consider `c1ccc(-n2nnnc2-n2ccnc2)cc1`, for which the “hERG current change (%, negative = inhibition) at 1uM” value is recorded as 2.97%.
The result for `CN(C)CCCN=Cc1c(-c2ccccc2)[nH]n(-c2nc3ccccc3s2)c1=O` reads -58.1%; that for `Cc1cc(C)c[n+](CC(=O)c2c(C)cc(C)c([N+](=O)[O-])c2C)c1.[Br-]`, -52.7%; that for `Cc1ccc(C(=O)N/C(=C\c2ccc(Cl)cc2)C(=O)NCCN2CCOCC2)cc1`, -70.6%.
Take `Cc1ccc(-c2nnn(CC(=O)NCCC3=CCCCC3)n2)cc1`: the “hERG current change (%, negative = inhibition) at 1uM” value is listed as 18.4%.
For the compound `Cc1cccn2c(=O)c3cc(C(=O)NC(C)c4ccccc4)c(=N)n(CCCn4ccnc4)c3nc12` (centres unmarked), the “hERG current change (%, negative = inhibition) at 1uM” value stood at -10.8%.
With `CC(C)(CN=C1NS(=O)(=O)c2ccccc21)CNC(=O)CN1C(=O)c2ccccc2C1=O`, the “hERG current change (%, negative = inhibition) at 1uM” value amounted to -1.01%.
Consider `CCCCN1CNC(=S)N(c2cc(C)ccc2C)C1`, for which the “hERG current change (%, negative = inhibition) at 1uM” value turned out to be 7.21%.
Turning to `CC(Oc1ccc(Cl)cc1Cl)c1ccnc(N)n1` (centres unmarked), the “hERG current change (%, negative = inhibition) at 1uM” value is given as 16.2%.
As for `CC(C)CNS(=O)(=O)c1ccc(CCC(=O)N2CCN(c3ccccc3)CC2)cc1`, the “hERG current change (%, negative = inhibition) at 1uM” value is -61.5%.
On to `CCn1c(C)cc(C(=O)CSc2nnnn2C2CCCC2)c1C`, for which the “hERG current change (%, negative = inhibition) at 1uM” value is recorded as -9.53%.
Turning to `O=C1Nc2ccc(Cl)cc2/C1=C/C1CC=CCC1` (centres unmarked), the “hERG current change (%, negative = inhibition) at 1uM” value is 7.83%.
As to `CC1CCCN(C(=O)Cn2nnc(-c3ccc(S(C)(=O)=O)cc3)n2)C1` (centres unmarked), the “hERG current change (%, negative = inhibition) at 1uM” value is given as 21.2%.
Turning to `Cc1c(C(=O)N2CCN(c3ncccn3)CC2)oc2ccc(Cl)cc12`, the “hERG current change (%, negative = inhibition) at 1uM” value came to 2.57%.
With `CCc1nc2ccc(C(=O)N3CCN(c4ccc([N+](=O)[O-])cc4)CC3)cc2nc1CC`, the “hERG current change (%, negative = inhibition) at 1uM” value came to -38.2%.
Take `O=S(=O)(c1ccccc1)N1CCN(Cc2ccc(Cl)cc2)CC1`: the “hERG current change (%, negative = inhibition) at 1uM” value was -2.04%.
For the compound `Cc1cc(C)n(-c2cc(N3CCN(C(=O)c4ccc(C(C)(C)C)cc4)CC3)ccc2[N+](=O)[O-])n1`, the “hERG current change (%, negative = inhibition) at 1uM” value was determined as 3.39%.
Turning to `CCOC(=O)CN1CCC(c2cc(-c3ccc(Cl)cc3)n[nH]2)CC1`, the “hERG current change (%, negative = inhibition) at 1uM” value was found to be 22.3%.
Take `O=C(Nc1ccccc1)c1cc2ccccc2o1`: the “hERG current change (%, negative = inhibition) at 1uM” value amounted to 8.25%.
Take `O=C(CSc1nnc(-c2cccs2)n1-c1ccccc1)NCc1ccco1`: the “hERG current change (%, negative = inhibition) at 1uM” value is recorded as -65.9%.
Take `C=CCc1ccc(OCC(O)CN2CCN(Cc3ccccc3)CC2)c(OC)c1.Cl` (centres unmarked): the “hERG current change (%, negative = inhibition) at 1uM” value was -10.6%.
Regarding `CCN(CC)c1ccc(NC(=O)CN2CCN(CC(=O)Nc3ccc(F)cc3)CC2)cc1`, the “hERG current change (%, negative = inhibition) at 1uM” value is -84.5%.
As to `CN(CC1CCN(CCc2cccc(C(F)(F)F)c2)CC1)C(=O)c1ccccc1`, the “hERG current change (%, negative = inhibition) at 1uM” value is -56.1%.
To `CCc1ccc(NC(=O)Nc2cc(C(=O)O)ccc2N2CC3CC(C2)c2cccc(=O)n2C3)cc1` (centres unmarked) belongs 19.5%; to `O=C(C1CCCN1S(=O)(=O)c1cccc2nsnc12)N1CCN(c2ccccc2)CC1` (centres unmarked), -1.72%.
Turning to `Oc1ccc(-c2[nH]ncc2-c2ccc(Br)cc2)c(O)c1`, the “hERG current change (%, negative = inhibition) at 1uM” value turned out to be 6.73%.
As to `CCCOc1ccc(C2C(C(=O)OC)=CN(CCOC)C=C2C(=O)OC)cc1`, the “hERG current change (%, negative = inhibition) at 1uM” value is on record as -5.54%.
In the case of `Fc1ccc(-n2cc(CNCCc3ccccn3)c(-c3ccccc3Cl)n2)cc1`, the “hERG current change (%, negative = inhibition) at 1uM” value was -78.2%.
Take `COc1ccc(CCC(=O)Nc2ccc(Cn3ccnc3)cc2)cc1`: the “hERG current change (%, negative = inhibition) at 1uM” value is 10.4%.
To `Cc1cccc(C)c1NC(=O)NC1(C(=O)NCc2ccncc2)CCCCC1` belongs 12.6%; to `Cl.O=C(COc1ccccc1F)NC1CCN(Cc2ccccc2)CC1`, -3.6%; to `c1ccc(CN2CCC(Nc3nc(-c4cccs4)nc4ccccc34)CC2)cc1`, 10.5%.
To `CCCc1cc(NCCCN2CCOCC2)n2c(nc3ccccc32)c1C#N` belongs -37%; to `C#CCOc1ccc(Br)cc1C(c1c(C)[nH][nH]c1=O)c1c(C)[nH][nH]c1=O`, 11.6%.
For `O=S(=O)(c1ccc(Cl)cc1)N1CCN(C2CCCCCC2)CC1`, the “hERG current change (%, negative = inhibition) at 1uM” value was 1.61%.
As for `Cc1ccccc1-c1ccc(/C=C2/SC(N3CCOCC3)=NC2=O)o1`, the “hERG current change (%, negative = inhibition) at 1uM” value was -3.7%.
Consider `COc1ccccc1CN1CCC(CNS(=O)(=O)c2cc(-c3cc(C)no3)ccc2OC)CC1`, for which the “hERG current change (%, negative = inhibition) at 1uM” value was -33.2%.
The result for `COc1ccc(CN2CCC(CO)(CCOc3ccccc3)CC2)cc1C` reads -77.6%; that for `O=C(CN1CCCC1)Nc1ccccc1C(=O)c1ccccc1`, 10.5%.
In the case of `COc1ccc(NS(=O)(=O)c2cccc(C(=O)N3CCCC(C)C3)c2)cc1` (centres unmarked), the “hERG current change (%, negative = inhibition) at 1uM” value was found to be 3.3%.
To `CCN(Cc1ccc(O)cc1)CC1CCCN(CCc2cccc(F)c2)C1` (centres unmarked) belongs -8.8%.
